From PubChem BioAssay
The list is a sample of the results.
aSyn 5UTR act: Activators via SNCA 5'UTR binding, MLPCN. alpha-synuclein 5'UTR reporter, activators screen. activity score, % (tested at 7.5 µM), hits read low. hit rate 7.1% among 300,000; in the data active means activity score below about -60%
An asterisk follows results filed as active.

Screening CCNC(=S)N/N=C/c1cn(Cc2ccccc2F)c2ccccc12 returned aSyn 5UTR act 52.0.
For CC(O)CNc1ncnc2cc(-c3ccc(F)cc3)sc12 (stereo not drawn) the results were aSyn 5UTR act -61.9*.
Oc1ccc(/C=N/Nc2ncnc3c2ncn3Cc2ccccc2)cc1O was read as aSyn 5UTR act -67.0*.
Screening CC1CCCN(C(=O)CSc2nc3ccccc3o2)C1 (stereo not drawn) returned aSyn 5UTR act -99.0*.
CCc1ccc(C2=NN(C(C)=O)C(c3ccco3)C2)cc1 (stereo not drawn) was read as aSyn 5UTR act -202.4*.
COc1ccc(C(=O)Nn2c(SCC(=O)NCc3ccccc3)nc3ccccc3c2=O)cc1 was read as aSyn 5UTR act 76.9.
For COc1ccc(Cl)cc1NC(=O)c1cnc2sccn2c1=O the results were aSyn 5UTR act -106.2*.
`COc1cccc(NC(=O)COC(=O)c2c(F)cccc2Cl)c1` gave aSyn 5UTR act -147.8*.
For CC(=O)c1cccc(NS(=O)(=O)c2ccc3c(c2)N(C(C)=O)CCO3)c1 the results were aSyn 5UTR act -69.7*.
`COc1ccc(OC)c(NC(=O)c2cc(-c3c(C)cc(C)cc3O)n[nH]2)c1` gave aSyn 5UTR act -112.3*.
`Cc1cc(/C=C(\C#N)C(=O)NCc2ccco2)c(C)n1C1CCCC1` gave aSyn 5UTR act -137.5*.
Cc1cc(C)c2c(N)c(C(=O)Nc3cccc(C)c3C)sc2n1 was read as aSyn 5UTR act -268.2*.
For CC(C(=O)OCc1nnc(-c2ccccc2)o1)N1C(=O)C2CCCCC2C1=O (stereo not drawn) the results were aSyn 5UTR act -63.1*.
`COc1ccc(-c2csc(N3CCOCC3)n2)cc1OC` gave aSyn 5UTR act -79.7*.
Screening CCc1ccc(NC(=O)CSc2nnnn2C)cc1 returned aSyn 5UTR act -131.8*.
For Nc1nc(Cl)nc2c1ncn2C1CC(O)C(CO)O1 (stereo not drawn) the results were aSyn 5UTR act 87.1.
For COC(=O)c1ccc(COC(=O)CNC(=O)c2ccc(-c3ccccc3)cc2)cc1 the results were aSyn 5UTR act -87.2*.
For CCCc1nn(C)c(C(=O)Nc2cccc(C)c2)c1Cl the results were aSyn 5UTR act -122.8*.
`Cc1ccc(NC(=O)Nc2ccc3c(c2)CCC3)cc1` gave aSyn 5UTR act -123.7*.
Screening COc1ccc(C2CC(c3ccc4ccccc4c3OC(C)=O)=NN2C(C)=O)cc1 (stereo not drawn) returned aSyn 5UTR act -203.1*.
For CC(C)=CCc1c(O)cc2oc3c(CC=C(C)C)c(O)c(O)c(CC=C(C)C)c3c(=O)c2c1O the results were aSyn 5UTR act 62.2.
Screening O=C(N/N=C1\CCc2ccccc21)c1ccccc1Cl returned aSyn 5UTR act -129.2*.
Screening c1ccc(-c2csc(NC3CCCCC3)n2)cc1 returned aSyn 5UTR act -91.9*.
Screening CC(=O)Nc1ccc2nc(NC(=O)c3ccc([N+](=O)[O-])o3)sc2c1 returned aSyn 5UTR act -100.0*.
`COC(=O)C(=Cc1ccc(OCc2ccc([N+](=O)[O-])cc2)c(OC)c1)C(=O)OC` gave aSyn 5UTR act -259.5*.
CCc1ccc(NC(=O)c2cccnc2)cc1 was read as aSyn 5UTR act -78.8*.
CC(C)c1ccc(/C=N/NC(=O)CCNC(=O)c2ccccc2)cc1 was read as aSyn 5UTR act -63.2*.
Screening C=CCSc1nc2c(cnn2-c2ccccc2)c(=O)n1N returned aSyn 5UTR act 74.2.
COc1ccc(-c2oc3cc(OC)c(O)c(OC)c3c(=O)c2OC)cc1O was read as aSyn 5UTR act 65.0.
Screening Cc1cc(C(=O)COC(=O)c2ccc(O)cc2)c(C)n1Cc1ccco1 returned aSyn 5UTR act -139.7*.
Screening Cc1[nH]nc(Nc2ccccc2)c1[N+](=O)[O-] returned aSyn 5UTR act -72.4*.
`O=[N+]([O-])c1ccc(N/N=C\c2cccnc2)nc1` gave aSyn 5UTR act -84.2*.
O=C(N/N=C/C=C/c1ccc([N+](=O)[O-])cc1)c1cccs1 was read as aSyn 5UTR act -76.7*.
For COc1ccc(/C=N\Nc2ccccn2)c(OC)c1 the results were aSyn 5UTR act -154.5*.
Screening Cc1cccc(C)c1N1CCN(C(=O)Nc2ccc3c(c2)OCCO3)CC1 returned aSyn 5UTR act -73.7*.
`Fc1ccccc1CSc1nnc(-c2ccccc2)o1` gave aSyn 5UTR act -152.3*.
`COc1cccc(CNc2cnc3ccccc3c2)c1O` gave aSyn 5UTR act -218.5*.
O=[N+]([O-])c1ccc(-c2cc(-c3ccc(Cl)cc3)n[nH]2)cc1 was read as aSyn 5UTR act -74.6*.
Screening COc1ccc2cc(C(=O)/C=C/c3cc(OC)c(OC)c(OC)c3)ccc2c1 returned aSyn 5UTR act -62.4*.
Brc1ccc2nc(N3CCN(c4ccccc4)CC3)sc2c1 was read as aSyn 5UTR act -142.7*.
For CC(C)(C)n1ncc2c(=O)n(CC(=O)NCc3ccc(F)cc3)cnc21 the results were aSyn 5UTR act -90.0*.
Screening CN(C)c1cccc(C(=O)N/N=C/c2ccsc2)c1 returned aSyn 5UTR act -157.2*.
For O=c1[nH]c(Cc2cccs2)nc2scc(-c3ccc(Cl)cc3)c12 the results were aSyn 5UTR act -76.8*.
COC(=O)[C@@H]1Cc2c([nH]c3ccccc23)C(C)(C)N1C(=O)CCl was read as aSyn 5UTR act 61.0.
Cn1cccc1/C=N/NC(=O)c1sc2ccccc2c1Cl was read as aSyn 5UTR act -79.9*.
For CCOc1ccc(NC(=O)C(C)Oc2ccccc2C(=O)Nc2ccc(C)c(Cl)c2)cc1 (stereo not drawn) the results were aSyn 5UTR act -126.2*.
Screening Cc1cc(C(=O)N/N=C2\CC(=O)c3ccccc32)c(C)n1-c1ccccc1 returned aSyn 5UTR act -111.6*.
`CN(C)c1ccc(-c2nc3cc(N)ccc3o2)cc1` gave aSyn 5UTR act 93.4.
Screening CCC1CCCCN1c1nc(-c2cccc(OC)c2O)nc2ccccc12 (stereo not drawn) returned aSyn 5UTR act -98.3*.
Screening COc1cc(Cl)ccc1OCc1cc(C(=O)NCc2cc(C(C)C)no2)no1 returned aSyn 5UTR act -147.1*.
Screening O=C(N/N=C/c1ccc([N+](=O)[O-])s1)c1cccc(Br)c1 returned aSyn 5UTR act 67.4.
`NS(=O)(=O)c1ccc(N/C=C\C(=O)c2cccc3ccccc23)cc1` gave aSyn 5UTR act -65.3*.
Cc1ccc2c(COC(=O)c3ccc(NC(=O)CC#N)cc3)cc(=O)oc2c1C was read as aSyn 5UTR act -68.7*.
COc1ccc(-c2noc(-c3cccs3)n2)cc1OC was read as aSyn 5UTR act -174.0*.
For COc1ccc(/C(N)=N/OC(=O)c2cccs2)cc1OC the results were aSyn 5UTR act -185.8*.
Screening NC(=S)N=Nc1ccc(NN=C(N)N)cc1 returned aSyn 5UTR act 68.4.
For Cc1ccc(C(=O)Oc2ccc(-c3nccc(-c4ccccn4)n3)cc2)cc1 the results were aSyn 5UTR act -144.0*.
`c1ccc(CCNc2ncnc3c2cnn3-c2ccccc2)cc1` gave aSyn 5UTR act -148.8*.
`CCOc1ccc(/C=N/N2C(C)CCCC2C)cc1` (stereo not drawn) gave aSyn 5UTR act -77.4*.
COc1ccc2c(c1)C1OCCC1C(c1ccco1)N2 (stereo not drawn) was read as aSyn 5UTR act -76.5*.
Screening Cc1cc(-c2nc(-c3ccncc3)no2)ccc1[N+](=O)[O-] returned aSyn 5UTR act -165.5*.
Screening COc1ccc(Cn2c(-c3ccc(Br)cc3)c[n+]3ccccc23)cc1 returned aSyn 5UTR act -142.6*.
Screening COc1ccc(-n2c(C)nn(CCOc3ccccc3)c2=O)cc1 returned aSyn 5UTR act -90.3*.
